The list is not random: actives were taken first. Their share in the collection is about 19%.
HT1080-NT tox: kills 2HG-producing HT-1080-NT fibrosarcoma cells; AID 686970; Potency, µM (titrated, usually from 46.1 µM), for the others: at the top dose activity, negative = less viability, most hits filed as cytotoxic; hit rate 1.6% among 360,000; HT-1080-NT fibrosarcoma viability, CellTiter-Glo ATP luminescence, 48 h;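 note: NT is the 2HG producing partner of a matched IDH1 knockdown line; potency is the fitted concentration of half-maximal effect; 0% = DMSO-treated cells and -100% = media-only wells without cells; nearly all actives have a fitted effect of over 55% in size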
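Read-out is CellTiter-Glo luminescence after 10 minutes at room temperature, following 48 hours' compound treatment of HT-1080-NT cells (750 cells/well, RPMI, 5% FBS, 37 degrees C).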
IL1B secr inh: inhibitors of inflammasome signaling (IL-1 beta secretion); THP-1 LPS/ATP IL-1B secretion, AlphaLISA, 16 h; stronger effect = lower value; activity change, % at 57.5 µM; hit rate 4.7% among 360,000; in the data active = activity change below about -50%; inconclusive = mostly about -30% to -49%
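Secreted IL-1B measured by AlphaLISA bead assay after 16 h compound exposure of THP-1 cells; compounds (final up to 57.5 uM) added 1 h before LPS (250 ng/mL) and ATP (1.25 mM) stimulation; lower signal means less secretion.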
ELG1 repair inh: ELG1-dependent DNA repair inhibition. HEK293T ELG1-luciferase reporter, luminescence, 16 h; DNA damage induced by 5-fluorouridine. Potency, µM (top dose mostly 46.1 µM), without a hit: at the top dose activity change, negative = inhibition, usual class: inhibitors. hit rate 2.3% among 330,000. AID 504467; note: potency is the fitted concentration of half-maximal effect; nearly all actives have a fitted effect of over 55% in size
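DMSO vehicle served as the neutral condition. Each well held 2,000 cells given 5-fluorouridine plus compound; after 16 hr at 37 °C/5% CO2, ONE-Glo was added and luciferase measured 30 min later.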
HT1080 IDH1KD tx: HT-1080 IDH1 knockdown cell toxicity (counter line) | HT-1080 IDH1 knockdown viability, ATP luminescence, 48 h | Potency, µM (highest dose often 46.1 µM), inactives show at the top dose activity, negative = toxicity, usual class: cytotoxic | hit rate 2% among 360,000;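 note: potency is the fitted concentration of half-maximal effect; 0% = DMSO wells and -100% = cell-free medium wells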
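In this qHTS, HT-1080 cells depleted of IDH1 are exposed for 48 h at 37 °C to compound titrations. Toxicity is scored from CellTiter-Glo luminescence, with DMSO as full viability and medium alone as none.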
DT40 TDP1 no CPT: qHTS for Inhibitors of human tyrosyl-DNA phosphodiesterase 1 (TDP1): qHTS in cells in absence of CPT. DT40 Tdp1-/- hTDP1 cells, no CPT, ATP luminescence, 48 h. Potency, µM (titrated, usually from 46.2 µM), for the others: top-dose activity change, negative = growth inhibition, actives largely listed as inhibitors. hit rate 15% among 420,000; note: potency is the fitted concentration of half-maximal effect; nearly all actives have a fitted effect of over 55% in size
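DT40 Tdp1-/-;hTDP1 cells, no CPT (DMSO vehicle only), 400 cells/well; compounds pin-transferred; ≥48 hr, 37 °C; CellTiter-Glo 30 min RT dark, luminescence read.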
TDP1 cell CPT: DT40-hTDP1 cell growth loss with CPT; chicken DT40 Tdp1-/-;hTDP1 cells + 20 nM CPT, ATP luminescence, 48 h; Potency, µM (doses to about 46.2 µM), for inactives: top-dose activity change, negative = growth inhibition, hits mostly inhibitors; hit rate 12% among 420,000; AID 686979; note: potency is the fitted concentration of half-maximal effect; nearly all actives have a fitted effect of over 55% in size
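Chicken DT40 Tdp1-/- cells complemented with human TDP1, 400 cells/well, exposed to compounds plus 20 nM camptothecin for at least 48 h at 37 C; viability read as ATP content by CellTiter-Glo luminescence.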
The depositor's hits bear a star; ? = inconclusive; . = no result shown; [ ] = dose if it differs, or a comment. Unless noted, calls come from the whole dose curve; as a rule, active = well fitted curve in the direction sought with a large enough effect; inconclusive = small, poorly fitted or top-dose-only effect, or another doubt; inactive = no such curve, though single readings can be large; an effect the other way counts as inactive or inconclusive. Unless noted, % is set by controls: 0 for no effect and ±100 for the full control effect.

SMILES | HT1080-NT tox | IL1B secr inh | ELG1 repair inh | HT1080 IDH1KD tx | DT40 TDP1 no CPT | TDP1 cell CPT
COCC(=O)Nc1cc(C)cn(Cc2ccccc2Cl)c1=O | 8% | 3 | ? | 27% | 1% | 13%
Cn1cc(CNC2CCN(c3cccc(NC(=O)c4cccnc4)c3)CC2)cn1 | . | . | . | . | -2% | 7%[9.04 µM]
Cc1nn(C(C)C(=O)NCc2ccccc2Cl)c(=O)c2c1sc1ccccc12 (configuration not stated) | -2% | 6 | -11% | -3% | ? | ?
O=C(c1ccc(NC(=O)C(c2ccccc2)c2ccccc2)cc1)c1ccc(C(=O)O)c(C(=O)O)c1 | 18% | 8 | 3% | 11% | -11% | 9%
CCNC(=O)C1(C)CCCN(Cc2ccc3ccccc3c2Br)C1 (configuration not stated) | ? | ? | . | ? | 18µM* | ?
N#C/C(=C\c1ccc(-c2ccccc2[N+](=O)[O-])o1)C(=O)Nc1nc(-c2cccs2)cs1 | -8% | -4 | 21µM* | ? | 29µM* | ?
CCOC(=O)C1=C[C@@H](C(C)(C)C)N(S(=O)(=O)c2ccc(C)cc2)[C@H]1c1ccc(Cl)c(Cl)c1 | 15µM* | 25 | . | 15µM* | 23µM* | 16µM*
Nc1c(C(=O)NCC2CCCO2)c2nc3ccccc3nc2n1/N=C/c1ccncc1 (configuration not stated) | -2% | 0 | . | 7% | 1.6µM* | 8.2µM*
Cc1ccc2cc(F)c(F)c(F)c2n1 | ? | 30 | . | 8% | -2% | 4%
Cc1cc(-c2ccco2)c(C#N)c2nc3ccccc3n12 | 1% | -12 | 9% | -1% | 18µM* | 15µM*
CC(=O)Nc1cc(-c2ccccc2CN(C)C)cn2c(-c3ccc(C(C)=O)cc3)cnc12 | 18µM* | 68 | . | ? | 16µM* | ?
O=C(CN1C(=O)/C(=C\c2ccccc2Cl)Sc2ccccc21)NCCCN1CCOCC1 | ? | ? | -1% | ? | ? | ?
CNc1cncc(-c2ccoc2)n1 | 16% | 5 | . | 4% | -25% | ?
COc1ccc(Cl)cc1-c1cc(C(=O)NCC2CCCCC2)[nH]n1 | ? | 3 | . | ? | 12µM* | 8.2µM*
Cc1cc(/C=N/NC(N)=S)c(C)n1-c1ccc(Cl)c(Cl)c1 | -4% | 108 | ? | ? | 3.7µM* | 2.6µM*
BrC(=C\c1ccccc1)/C=N/Nc1ccc2nncn2n1 | -8% | -86* | ? | ? | ? | ?
CCSc1nc(=S)cc(C)[nH]1 | 20% | 13 | 6% | 22% | 21µM* | ?
CCn1c(SCc2c(F)cccc2Cl)nc(=O)c2c(C(=O)OC)cc(C3CC3)nc21 | . | . | . | . | ? | -8%
N#C/C(=C\c1ccc(O)c(O)c1)C(=O)Nc1ccccc1 | -17% | 23 | ? | ? | 10µM* | 24µM*
COC(=O)C1CCCCN1Cc1ccc2c(c1)CN(C(=O)c1cc(C)nc3cc(F)ccc13)CCO2 (configuration not stated) | . | . | . | . | ? | 11%[9.04 µM]
CCOc1ccc2nc(SCC(=O)c3ccccc3)sc2c1 | -5% | ? | ? | ? | ? | -12%
O=C(NC1CCCC1)c1nc(-c2ccco2)oc1-c1ccccc1 | 0% | -4 | . | -9% | ? | ?
Cc1ccc(C2CC(c3ccccc3)=NN2c2ccc(S(N)(=O)=O)cc2)cc1 (configuration not stated) | ? | ? | . | ? | ? | 29µM*
Cc1ccc(C)c(N(C)S(=O)(=O)c2ccc3c(c2)oc(=O)n3C)c1 | -1% | 15 | -3% | -9% | -19% | -24%
Cc1cccc(N2CCN(C(=O)Cc3ccccc3[N+](=O)[O-])CC2)c1C | 5% | 17 | 12% | 4% | 21µM* | -18%
SMILES | HT1080-NT tox | IL1B secr inh | ELG1 repair inh | HT1080 IDH1KD tx | DT40 TDP1 no CPT | TDP1 cell CPT
O=C(Oc1cccccc1=O)c1ccccc1 | -13% | -3 | 6% | -7% | 21µM* | 18µM*
COc1ccc(C2=Nn3c(nnc3-c3ccccc3)SC2)cc1OC | -5% | 1 | -10% | ? | -11% | -26%
CC(C)N(C(=O)CSc1ccc(S(=O)(=O)N2CCCCC2)cn1)c1ccccc1 | 0% | -25 | ? | -2% | 15µM* | ?
COc1ccc(NC(=O)c2cn3c4c(ccc(Cl)c4c2=O)OC(C)C3)cc1OC (configuration not stated) | . | . | . | . | ? | -9%
Cc1ccc(NC(=O)NCc2ccc3c(c2)OCO3)c(C)c1 | 20% | -7 | 8% | 17% | -3% | 1%
O=c1[nH]c(NCc2ccco2)nnc1Cc1ccccc1Cl | ? | -17 | . | ? | 4.1µM* | 6.5µM*
Cc1cc(C)cc(NC(=O)C[n+]2ccccc2)c1 | -2% | 3 | 8% | -6% | -22% | -11%
O=C(Nc1ccc(Cl)cc1)NC1CCCC1Cc1ccco1 (configuration not stated) | -15% | -89* | ? | ? | ? | -20%
Fc1ccc(N=c2ssnc2Cl)c(F)c1 | ? | -13 | ? | ? | 9.2µM* | 7.3µM*

Compound activity from PubChem.
